Rows were chosen to be rich in hits. Some 1.8% of all compounds tested hit in one or more screens of this group.
GLP1R ag = qHTS of GLP-1 Receptor Agonists | Glucagon-like peptide 1 receptor (Homo sapiens), P43220 | HEK293 GLP-1R CRE-luciferase, luminescence, 4-6 h; cells express a hypersensitive GLP-1R form | Potency, µM (doses to about 45.6 µM), inactives show top-dose activation, most hits filed as activators | 0.007% of 380,000 active | AID 624172, 2012; note: % of control where 0% means no effect
Target sequence (P43220 whole entry, looked up): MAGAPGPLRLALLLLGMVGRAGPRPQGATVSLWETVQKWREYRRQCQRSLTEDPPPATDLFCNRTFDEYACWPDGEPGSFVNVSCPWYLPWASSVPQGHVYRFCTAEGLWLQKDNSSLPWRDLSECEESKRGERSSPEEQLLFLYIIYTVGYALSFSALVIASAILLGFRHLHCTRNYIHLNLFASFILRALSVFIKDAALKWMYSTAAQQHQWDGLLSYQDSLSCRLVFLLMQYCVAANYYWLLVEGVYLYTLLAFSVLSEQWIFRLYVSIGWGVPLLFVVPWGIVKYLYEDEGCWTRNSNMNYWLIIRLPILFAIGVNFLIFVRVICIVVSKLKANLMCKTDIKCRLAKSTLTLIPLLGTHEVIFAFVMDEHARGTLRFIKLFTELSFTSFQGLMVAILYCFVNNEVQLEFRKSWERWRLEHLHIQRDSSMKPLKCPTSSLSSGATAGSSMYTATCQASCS
GLP-1R inv ag = qHTS of GLP-1 Receptor Inverse Agonists (Inhibition Mode) | Glucagon-like peptide 1 receptor (Homo sapiens), P43220 | HEK293 GLP-1R CRE-luciferase, luminescence, 24 h; GLP-1R form is constitutively active | Potency, µM (highest dose often 38.3 µM), for the others: at the top dose activity change, negative = inhibition, usual class: inhibitors | 1.6% of 410,000 active; note: % is set by controls: 0 for no effect and ±100 for the full control effect; nearly all actives have a fitted effect of over 55% in size
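Constitutively active GLP-1R drives a cAMP-responsive luciferase in stably transfected HEK293 cells; test compounds are added after overnight (12 h) attachment and left 24 hr, and signal loss in luminescence marks inhibition.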
Tb PGK inh = qHTS Assay to Find Inhibitors of Phosphoglycerate Kinase; Phosphoglycerate kinase, glycosomal (Trypanosoma brucei brucei), P07378; PGK/GAPDH coupled, Kinase-Glo luminescence, 60 min; Potency, µM (series often up to 57.5 µM), for the others: top-dose activity change, negative = inhibition, most hits filed as inhibitors; 0.043% of 380,000 active; note: % is set by controls: 0 for no effect and ±100 for the full control effect; nearly all actives have a fitted effect of over 60% in size
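Luminescent ATP detection (Kinase-Glo Plus) follows a 60-minute room-temperature incubation, with wells lacking PGK as controls. Buffer: 100 mM TEA (pH 7.6), 5 mM MgCl2, 0.01% Tween-20. Coupling enzyme GAPDH (100 nM final) supplies unstable 1,3-BPG in-well.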
Tb PFK block = qHTS Assay to Find Inhibitors of T. brucei phosphofructokinase; T. brucei PFK, ADP-Glo luminescence; Potency, µM (doses to about 57.5 µM), inactives show top-dose activity, negative = inhibition, hits mostly inhibitors; 0.17% of 330,000 active; AID 485367, 2010;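 note: 0% = uninhibited 1x PFK enzyme wells and -100% = no-enzyme wells; nearly all actives have a fitted effect of over 60% in size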
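ADP-Glo luminescence quantified ADP after 45 min at room temperature, with 1.25 nM T. brucei PFK, 0.1 mM ATP and 0.5 mM fructose-6-phosphate in pH 8.0 TEA buffer. qHTS titrations up to 57 µM; curves classified by quality.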
Pin1 inhibitor = qHTS Assay to Find Inhibitors of Pin1; Peptidyl-prolyl cis-trans isomerase NIMA-interacting 1 (Homo sapiens), Q13526; Pin1 FP peptide displacement, HiFluor488, 10 min; Potency, µM (doses to about 115 µM), for the others: top-dose activity, negative = inhibition, hits mostly inhibitors; 0.009% of 390,000 active; active = well fitted inhibition curve with a large enough effect in the polarisation, with a control signal flat, not every such curve was filed as active; inconclusive = small, poorly fitted or top-dose-only effect, or effect the other way, or a change in a side signal; inactive = no such curve, though single readings can be large or run the other way; the % refers to the polarisation; note: % is set by controls: 0 for no effect and ±100 for the full control effect
Target sequence (Q13526 whole entry, looked up): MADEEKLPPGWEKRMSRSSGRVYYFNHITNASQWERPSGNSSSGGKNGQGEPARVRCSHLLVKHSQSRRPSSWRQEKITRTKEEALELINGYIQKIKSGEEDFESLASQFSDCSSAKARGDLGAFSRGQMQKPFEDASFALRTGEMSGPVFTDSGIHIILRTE
HEK293 tox = qHTS of GLP-1 Receptor Inverse Agonists: Cytotox Screen; HEK293 cAMP-luciferase reporter cells, luminescence, 24 h; Potency, µM (doses to about 38.3 µM), without a hit: top-dose activity change, negative = inhibition, usual class: inhibitors; 0.13% of 410,000 active; AID 624418, 2012;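 note: loss of luciferase light is scored as toxicity; % is set by controls: 0 for no effect and ±100 for the full control effect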
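Luminescence readout: signal drop marks cytotoxicity. Plated cells grew 12 h at 37 °C, 5% CO2, received 23 nL compound for 24 h, then got luciferase reagent, read after 12 min at RT.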
* = called active by the depositor; i = inactive; ? = inconclusive; · = no result given. Unless noted, calls come from the whole dose curve; as a rule, active = well fitted curve in the direction sought with a large enough effect; inconclusive = small, poorly fitted or top-dose-only effect, or another doubt; inactive = no such curve, though single readings can be large; an effect the other way counts as inactive or inconclusive. Potency is the fitted concentration of half-maximal effect.

SMILES	GLP1R ag	GLP-1R inv ag	Tb PGK inh	Tb PFK block	Pin1 inhibitor	HEK293 tox
Cc1ccccc1NC(=O)CSc1nc2c(c(=O)n(C)c(=O)n2C)n1Cc1ccccc1F	·	10%	·	·	-4%	2%
COc1ccc(CCNc2ncnc3c2c(-c2ccccc2)cn3-c2cccc(Cl)c2)cc1OC	·	10µM*	-6%	·	-5%	-7%
COCC1CCN(C(=O)c2cc(COc3ccccc3SC)on2)C1 (stereo not given)	-6%	-20%	i	-1%	-6%	0%
Cc1cc(C)c(S(=O)(=O)Nc2ccc(-c3ccc(N4CCCCCC4)nn3)cc2)cc1C	·	13µM*	-5%	·	-3%	-10%
OCC1(Cc2cccc(C(F)(F)F)c2)CCN(Cc2cc3ccccc3o2)CC1	3%	?	i	2%	-3%	?
Cc1ccc(Cn2c(SCC(=O)NCc3ccccc3Cl)nc3ccsc3c2=O)cc1	·	-1%	-1%	·	19%	-5%
COCCN(Cc1ccccc1)C(=O)c1cccc(S(=O)(=O)N2CCN(Cc3ccccc3)CC2)c1	4%	14µM*	-4%	·	·	2%
CCOc1ccc(OCc2cccc(C(=O)Nc3ccc(CN4CCCCC4)cc3)c2)cc1	-16%	4.5µM*	-7%	1%	-2%	?
C/C(=N/NC(=O)c1ccc(C(C)(C)C)cc1)c1ccccn1	?	2.5µM*	-3%	·	-3%	?
Cc1cc(O)cc(O)c1-c1onc(C(F)(F)F)c1-c1cscn1	-14%	7.9µM*	-10%	-7%	3%	-20%
O=C(NCCc1nc2ccccc2n1CCO)C1CCCCC1	·	·	·	·	-5%	·
COc1cc(NC(=O)c2ccc(Cl)cc2)c(OC)cc1NC(=O)CN1CCOCC1	-13%	-2%	2%	-3%	-3%	-1%
CC(C)c1ccc(NC(=O)c2ccc(F)c(S(=O)(=O)N3CCc4ccccc43)c2)cc1	·	-20%	-5%	·	7%	1%
O=C(CSc1cn(CCNC(=O)c2ccccc2F)c2ccccc12)Nc1ccc(F)cc1	-1%	?	5%	·	4%	-16%
Cc1ccc([N+](=O)[O-])cc1NC(=O)CN(C(=O)c1ccccc1Cl)C1CCCCC1	-12%	10µM*	-3%	0%	7%	-30%
O=C(CSc1nc2ccccc2nc1Cc1ccc(Cl)cc1)N1CCCCC1	·	10µM*	16%	·	3%	0%
O=C1C(Cl)=C(Nc2ccccc2)C(=O)c2ccccc21	1%	-22%	-15%	3%	6%	?
O=c1cc(CSc2nc3ccccc3[nH]2)c2ccccc2[nH]1	12%	0%	-4%	-10%	5%	5%
COc1ccc(Cl)cc1Nc1sc(C(=O)c2ccccc2)c(N)c1C(=O)Nc1ccccc1	·	?	-12%	·	-5%	-9%
O=C1[C@H]2[C@@H](c3ccc(F)cc3)N3C(=O)N(c4cccc(Cl)c4)C(=O)[C@@]3(Cc3ccc(Cl)cc3)[C@H]2C(=O)N1C1CCCCC1	-4%	?	i	-1%	24%	-7%
Cc1cc2c(s1)c1cnn(Cc3ccc(C)c(F)c3)c(=O)c1n2C	·	·	·	·	21%	·
COc1cccc(NC(=O)C(NCC2CCCCC2)c2ccccc2)c1 (stereo not given)	8%	10µM*	-2%	-18%	4%	-7%
CNS(=O)(=O)c1cn(CC(=O)N2CCN(c3ccc(C)cc3C)CC2)cc1S(=O)(=O)NC	·	-8%	-8%	·	-4%	-8%
Cc1cc(OCCN2CCC(Cc3ccccc3)CC2)ccc1[N+](=O)[O-]	-5%	11µM*	-1%	-3%	-20%	?
C=CCC[C@H](Cc1ccc(F)cc1)C(=O)O[C@H](CNC(=O)[C@@H](CC=C)CC(=O)N(CCO)Cc1ccccc1)c1ccccc1	-2%	?	0%	4%	-1%	?
SMILES	GLP1R ag	GLP-1R inv ag	Tb PGK inh	Tb PFK block	Pin1 inhibitor	HEK293 tox
CCO[C@@H]1OC(C(=O)N2CCN(Cc3ccc4c(c3)OCO4)CC2)=C[C@H](C2CCCCC2)[C@H]1CCCO	14%	11µM*	i	-11%	-10%	-26%
COc1ccc2c(c1)/C(=C\c1cccc(/C=C3/C(=O)Nc4ccc(OC)cc43)n1)C(=O)N2	-1%	?	-4%	·	6%	2.2µM*
Cc1cc2ncc(-c3ncc(C(F)(F)F)cc3Cl)cn2n1	-22%	5µM*	-15%	-7%	-8%	12%
COC(=O)c1ccc(NC(=O)C(=O)NCC(c2cccnc2)N2CCc3ccccc32)cc1 (stereo not given)	·	11%	-3%	·	4%	-9%
COc1ccc(S(=O)(=O)N2CCc3ccccc32)cc1C(=O)Nc1cccnc1	10µM*	65%	i	2%	-11%	-7%
CC(C)n1ncc2c(C(=O)Nc3cccc(C#N)c3)cc(C3CC3)nc21	-1%	8.9µM*	-1%	8%	10%	22%
CCN(Cc1ccccc1)CC(O)COC(c1ccc(OC)cc1)c1ccc(OC)cc1 (stereo not given)	13%	10µM*	-5%	2%	-4%	?
COc1ccc(NC(=O)c2cc(C)nc3c2c(C)nn3-c2cccc(Cl)c2C)c(OC)c1	·	33%	i	·	1%	10%
COC(=O)c1ccc(=O)c2nc3/c(=C/O)c(O)cc(=O)c3[nH]c12	4%	-25%	-8%	-18%	7.1µM*	?
CCCCNC(=S)NC(=O)c1ccc([N+](=O)[O-])cc1	1%	?	-3%	-2%	0%	?
CC1=C/C(=N\N=C2\NC(=O)C(CC(=O)Nc3ccccc3F)S2)CC(C)(C)C1 (stereo not given)	4%	?	5%	6%	8%	11µM*
CN(C)c1cccc(-c2cnc(N3CCC(c4ncc[nH]4)CC3)s2)c1	·	·	·	·	-2%	·
CC1=C(C(=O)NCc2ccccc2C)C2(CCCCCC2)OC1=O	·	-8%	-9%	·	-1%	2%
Cc1ccc(CNC(=O)c2cc3cc(C)ccc3n2C)cc1	·	?	7%	·	4%	-1%
CCN(C(=O)CSc1nnnn1C)C1CCCCC1	-4%	17%	-3%	0%	-15%	-6%

Assay outcomes: PubChem, National Center for Advancing Translational Sciences (NCATS)
